target: CRTAM; experiment: pooled miR-30 sensor sort-seq; sequence = guide strand; conditions: shRNA
Note: reference of the scale not given here.

Row | Sequence | sensor-assay potency score (higher = more potent)
1 | TAGCTGCTCACACTGACCCTGA | -0.659
2 | TTAAACTACAAGCTTTATGTGC | -0.391
3 | TTGACCTTGATCTGTAACTTTC | -1.09
4 | TTTGCTTCTGAGTACAACTTTG | -0.892
5 | TTTGTGATGTAGTTCATGCAAC | -0.216
6 | TAGTATTACATTTCTTCCCATC | -0.999
7 | TTTTGCTTTCTGATAACTGAAG | -1.15
8 | TTGAATGTTGTACATTTTCCTT | -1.1
9 | TTAGCTGCTCACACTGACCCTG | -0.252
10 | TTTGTGCTTACAGAGTCGCTGT | -0.405
11 | TTGATCTGTAACTTTCTAGTGT | 0.218

target: CRX; experiment: as above; conditions: shRNA

Row | Sequence | sensor-assay potency score (higher = more potent)
12 | TTGTAGTCCAGAGGGTCCATGG | -1.32
13 | TGTAAGCTGAACACCGAGCTGT | 0.575
14 | AATAGGAGCTCGGAGACCCATA | -1.54
15 | TTCAGAGCCACCTCCTCACGGG | -0.313
16 | TGAGAGAATCACTAGGACCTGT | -0.0623
17 | TTTGACTTCTTCTTGGAGCAAG | -0.501
18 | ACTCTGATCCTTGTAGTCCAGA | -1.36
19 | TAGGTCATGGCATAGGGGGCGG | -1.09
20 | TAGGTGAATTTCCAGGTGCCCG | -1.41
21 | TTTCTCAGGAATGCCATCCCGG | -0.63
22 | TGAACCAAACCTGAACCCTGGA | -0.615
23 | TTCTGAAGCCTGGAGCTCGTGG | -0.966
24 | TTGGTTTGACTTCTTCTTGGAG | -0.00294
25 | TTTGGTTTGACTTCTTCTTGGA | 0.763
26 | TGATCCTTGTAGTCCAGAGGGT | -0.793
27 | TTGTAGGTGAATTTCCAGGTGC | -0.434
28 | TAGACGTCTGGGTACTGGGTCT | -0.0426
29 | TTGATCTTCAGAGCCACCTCCT | -0.746
30 | TGTAGGAATCTGAGATGCCCAG | -0.841
31 | TAGCTCTGGCCTGATAGGGAGG | -0.851
32 | TTGAACCAAACCTGAACCCTGG | -0.194
33 | AATTCCAAGCTATCCACGGGGC | -0.328

target: CRYGS; experiment: as above; conditions: shRNA

Row | Sequence | sensor-assay potency score (higher = more potent)
34 | TTTCTCAAAGATCTGAATCTTA | 0.174
35 | TTCGGTGGTTTCATACATCTGA | 0.37
36 | TTACAGGAGTGGATCTCTCGCA | 0.0996
37 | TATGTGTGGAAATCTGCACAGT | -0.978
38 | TTTCATACATCTGACCACTAAA | -1.27
39 | TAATGGAGTTGCAGCGACTTAG | -1.4
40 | TTTGTCTTCATAGAAAGTAATC | -1.62

From the OligoGym collection
